Source: PubChem BioAssay (The Scripps Research Institute Molecular Screening Center)
Most compounds without a hit are left out; they make up all but 2.4% or so of the library.
CHRM1 agonist – activates human CHRM1 receptor; activation, % at 3 µM; 360,000 compounds, 0.33% hits; P11229; CHO-K1 hM1, Fluo-8 calcium fluorescence, agonist mode; 0% DMSO, 100% acetylcholine EC100;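 active means activation above the run's mean compound activation plus 3 SD, cut at about 16% in these data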;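 further: peak over basal fluorescence ratio within a 140 s kinetic read after compound addition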
Target sequence (P11229 whole entry, looked up): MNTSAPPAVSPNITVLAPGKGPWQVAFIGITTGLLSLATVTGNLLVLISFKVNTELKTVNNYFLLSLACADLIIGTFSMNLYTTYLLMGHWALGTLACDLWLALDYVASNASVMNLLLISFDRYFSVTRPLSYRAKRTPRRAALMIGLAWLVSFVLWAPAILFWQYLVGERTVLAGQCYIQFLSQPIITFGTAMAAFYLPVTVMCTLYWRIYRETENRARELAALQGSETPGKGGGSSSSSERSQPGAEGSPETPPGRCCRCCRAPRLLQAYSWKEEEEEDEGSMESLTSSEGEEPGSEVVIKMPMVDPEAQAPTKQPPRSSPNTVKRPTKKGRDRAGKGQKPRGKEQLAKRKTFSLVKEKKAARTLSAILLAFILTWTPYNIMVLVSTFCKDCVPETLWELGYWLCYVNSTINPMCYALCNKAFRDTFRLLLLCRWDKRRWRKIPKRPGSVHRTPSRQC
CHO-K1 Ca PAM – M1 PAM counterscreen hit in parental CHO-K1 cells. 360,000 compounds, 0.02% hits. ATP EC20, Fluo-8 calcium fluorescence; 0% at ATP EC20, 100% at ATP max. AID 602247. activation, % at 3 µM;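 active means activation above the run cutoff, the mean activation of all test compounds plus 3 SD, cut at about 40% in these data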;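 further: peak over basal fluorescence ratio in a 140 s read after ATP addition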
M1 PAM – positive allosteric modulators of human M1 muscarinic receptor; P11229; CHO-K1 hM1, Fluo-8 calcium fluorescence, ACh EC20; 0% = ACh EC20, 100% = maximal ACh; activation, % at 3 µM; 360,000 compounds, 0.088% hits; AID 588819; in the data active means activation above about 19%, passing the limit was not always enough
CHO-K1 Ca ag – nonselective activator or artifact in parental CHO-K1 cells. activation, % at 3 µM. 360,000 compounds, 0.48% hits. Fluo-8 calcium fluorescence; scaled to maximal ATP response, vehicle zero. AID 602248; in the data active means activation above about 15%;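 further: untransfected CHO-K1 host cells lacking M1 receptor as counterscreen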
CHRM1 antagonist – blocks human M1 muscarinic receptor | CHO-K1 hM1, Fluo-8 calcium fluorescence, ACh EC80 antagonist | inhibition, % at 3 µM | AID 588852 | P11229 | 360,000 compounds, 1.3% hits;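 active means percent inhibition above its own plate's cutoff, namely the mean of that plate's compound wells plus 3 SD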;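 further: peak over basal fluorescence ratio during 140 s after agonist addition; 0% = ACh EC80 plus DMSO and 100% = DMSO alone without agonist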
CHO-K1 Ca antag – M1 antagonist counterscreen hit in parental CHO-K1 cells; 360,000 compounds, 0.6% hits; ATP-induced calcium, Fluo-8 fluorescence; inhibition, % at 3 µM;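 active means inhibition above a per-plate cutoff, the plate's mean sample inhibition plus 3 SD, cut at about 24% in these data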;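 further: 0% = DMSO plus EC80 ATP and 100% = DMSO alone without ATP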
Starred values were filed as active, the others as inactive.

SMILES	CHRM1 agonist	CHO-K1 Ca PAM	M1 PAM	CHO-K1 Ca ag	CHRM1 antagonist	CHO-K1 Ca antag
CCOc1ccc2[nH]c3c(N4CCc5ccccc5C4)ncnc3c2c1	0.0	7.2	21.4	2.2	-11.7	-4.7
COc1ccc(C2(C)NC(=O)N(CC(=O)N3CCc4ccccc43)C2=O)cc1OC (stereo unspecified)	-3.0	7.7	2.5	-0.5	1.0	-14.7
O=C(OCCC12CC3CC(CC(C3)C1)C2)c1ccc(NCc2cc(O)ccc2O)cc1	13.3	-6.4	35.3*	-0.4	-10.7	-4.8
O=C1N/C(=N\S(=O)(=O)c2ccccc2)S/C1=C\c1cc([N+](=O)[O-])ccc1O	32.3*	-6.2	-24.7	19.2*	18.5	3.5
O=C(COc1ccccc1)Nc1ccncc1	0.2	9.2	5.5	2.9	-4.9	-8.1
COc1ccc(Cc2nnc(NC(=O)c3ccc(C)cc3)s2)cc1OC	-3.3	1.6	4.2	0.1	-8.3	-11.2
O=C1/C(=C\c2cccnc2)Sc2ccccc21	19.2*	13.3	15.5	1.4	3.0	-3.0
CCN(C(=O)COC(=O)c1ccc(O)cc1O)c1c(N)n(Cc2ccccc2)c(=O)[nH]c1=O	-0.9	4.2	2.4	-0.2	-3.7	10.2
CC12CCC(=O)C=C1CCC1C2CCC2(C)C(C(=O)CO)CC(O)C12 (stereo unspecified)	-0.5	8.1	4.9	2.1	-18.5	-8.8
Cc1ccc(C(CNS(=O)(=O)c2ccccc2)N2CCN(C)CC2)cc1 (stereo unspecified)	-4.1	8.9	25.0*	0.1	-21.4	-3.8
O=C(NCc1ccccc1)C(c1ccccc1)N(Cc1cccs1)C(=O)c1cnccn1 (stereo unspecified)	1.0	10.5	-6.6	5.6	42.5*	14.6
Cc1ccc(-c2nn(-c3ccccc3)cc2C=C2SC(=S)N(CCS(=O)(=O)O)C2=O)cc1	0.4	11.0	28.4*	0.3	-20.2	-3.7
CCOC(=O)N1CCC(NC(=O)C2CCCN(Cc3nc(-c4cccc(Cl)c4)oc3C)C2)CC1 (stereo unspecified)	-3.9	-0.1	-20.7	9.6	37.1*	30.1*
COc1c(C)cc(C(=O)C2CCCN(Cc3cccc4nccnc34)C2)cc1C (stereo unspecified)	-11.7	3.5	-28.8	1.0	42.4*	-8.2
Cc1nc2c(OCc3ccc(F)cc3)cccn2c1N(C)C(=O)CCC1CCCC1	-8.1	4.0	-33.0	2.8	42.9*	-12.0
C=CCn1c(=O)[nH]c2cc(C(=O)N3CCN(c4cccc(Cl)c4)CC3)ccc2c1=O	-5.3	5.0	-22.6	2.9	20.7*	5.5
COc1ccc(-c2cc(C(F)(F)F)nc(SCCC(=O)Nc3cc(C)on3)n2)cc1	-2.4	-1.9	5.5	-0.1	-8.6	-3.2
Cc1c(C(c2cc3c(cc2Br)OCO3)c2c(C)n(C)n(-c3ccccc3)c2=O)c(=O)n(-c2ccccc2)n1C	-7.6	6.6	-20.7	-0.2	39.3*	-10.8
COc1ccc(C(C)NC(=S)NCc2ccc(F)cc2)cc1OC (stereo unspecified)	-2.1	-1.0	12.2	3.1	-6.4	9.1
Oc1ccccc1Oc1ncc(Br)c(N2CCOCC2)n1	-6.0	18.3	-22.8	0.6	83.7*	-0.4
Cc1ccc(OCCC(=O)OCC(=O)c2c(N)n(CC(C)C)c(=O)n(C)c2=O)cc1	-1.9	-1.0	-16.1	12.2	26.0	0.7
CC(C)C(NC(=O)c1ccco1)C(=O)NCc1ccc(C(=O)O)cc1 (stereo unspecified)	-2.5	-8.8	5.3	-0.3	-5.3	2.2
O=C(NCCc1cccc(Cl)c1)c1ccc(Cl)c([N+](=O)[O-])c1	-7.4	5.2	-11.7	5.2	-1.8	2.1
CCOc1ccc(-c2c(C(=O)N/N=C/c3ccsc3)nnn2-c2nonc2N)cc1	27.9*	21.6	9.0	7.3	-8.5	-21.3
O=C(COC(=O)c1cc([N+](=O)[O-])ccc1NCCO)Nc1cccc(S(=O)(=O)N2CCCC2)c1	-7.4	2.2	-18.9	0.3	39.7*	8.9
SMILES	CHRM1 agonist	CHO-K1 Ca PAM	M1 PAM	CHO-K1 Ca ag	CHRM1 antagonist	CHO-K1 Ca antag
CC1(C(=O)NS(=O)(=O)Cc2ccccc2C(F)(F)F)CCN1C(=O)c1cccc(F)c1 (stereo unspecified)	1.9	-11.0	10.1	0.0	-5.3	7.7
CN(C)CCC#CC(O)(c1ccccc1)c1ccccc1	-8.2	20.2	-24.9	10.2	65.0*	1.9
CCc1ccccc1OCC(=O)N1CCN(c2ncccn2)CC1	-2.1	3.7	1.5	0.7	-0.3	9.9
Cc1cccc(CN2CCN(C3CN(C4CCCCC4)S(=O)(=O)C3)CC2)c1 (stereo unspecified)	-10.2	-8.0	2.3	0.5	5.7	19.5
O=C(N/N=C/c1cccnc1)c1ccc(CN2c3cccc4cccc(c34)S2(=O)=O)cc1	8.6	7.8	-2.2	1.9	-0.4	-9.7
CCOc1ccc(S(=O)(=O)n2cc(F)c(=O)[nH]c2=O)cc1	-2.4	-10.2	-20.9	4.8	27.6	23.8*
Cc1ccc(S(=O)(=O)CC(c2ccccc2)N2CCOCC2)cc1 (stereo unspecified)	-2.3	-1.4	4.1	-0.3	-10.3	4.2
O=C(COC(=O)CNC(=O)c1ccccc1)NCCc1ccccc1	-3.1	12.1	10.8	0.8	-7.6	-6.9
S=c1[nH]nc(Cc2ccccc2)n1Cc1ccco1	-12.6	7.8	-33.0	0.7	92.3*	-15.7
O=C(NCCCN1CCN(Cc2ccccc2)CC1)C1CCN(c2nnc(-n3cccc3)s2)CC1	-4.2	8.6	-20.6	1.1	43.7*	-4.4
O=C(CCN1CCN(CCO)CC1)Nc1ccc(OCc2ccccc2)cc1	-7.0	4.7	7.8	0.5	-8.1	0.3
CCOc1ccccc1CNS(=O)(=O)c1ccc(-c2cnc(C3CC3)o2)cc1	3.1	-15.3	-15.1	13.4	35.8*	14.2
O=c1c2cc(F)ccc2sn1-c1ccccc1Cl	-1.3	4.5	-1.4	0.4	-4.4	3.6
